# Results as given in PMC7862700, “An all-to-all approach to the identification of sequence-specific readers for epigenetic DNA modifications on cytosine”.
# Assays:
# Assay in all cases: DAPPL (digital affinity profiling via proximity ligation, sequencing); 10 mM Tris-HCl pH 7.5, 50 mM NaCl, 1 mM DTT, 4% glycerol, room temperature, 30 min; GST-TFs on glutathione beads, 16-mer random dsDNA library, 0.1% formaldehyde crosslink after washing; high values mean tight binding
# Conditions in all cases: protein: recombinant; tags: N-terminal GST; dsDNA, one strand shown
# [1] = target: T1, FLI1 (Homo sapiens, UniProt Q01543 1-452)
# T1 sequence: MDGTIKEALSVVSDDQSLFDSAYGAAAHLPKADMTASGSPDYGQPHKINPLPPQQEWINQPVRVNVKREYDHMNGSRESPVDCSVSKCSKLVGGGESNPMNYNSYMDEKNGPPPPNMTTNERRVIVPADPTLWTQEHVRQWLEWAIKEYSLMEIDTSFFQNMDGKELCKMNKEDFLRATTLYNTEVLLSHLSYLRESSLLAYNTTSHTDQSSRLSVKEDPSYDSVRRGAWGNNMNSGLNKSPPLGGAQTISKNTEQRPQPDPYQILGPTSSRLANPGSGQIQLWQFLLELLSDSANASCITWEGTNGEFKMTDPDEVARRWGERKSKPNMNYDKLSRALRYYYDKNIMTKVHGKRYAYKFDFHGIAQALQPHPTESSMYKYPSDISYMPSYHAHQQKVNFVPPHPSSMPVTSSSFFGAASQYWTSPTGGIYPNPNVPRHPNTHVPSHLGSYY
# Summary of the method: (§1)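 In yeast, human transcription factors were expressed with a GST fusion, then pulled down on glutathione beads and given DNA barcodes. Pooled with a tag-only sample, they were exposed to 200 nmole of a 16-mer random double-stranded DNA library (Tris/NaCl/DTT/glycerol buffer, room temperature, 30 min), washed, crosslinked with 0.1% formaldehyde, proximity-ligated using BsaI/T4 ligase for 1 h at 37 °C, PCR-amplified and read on an Illumina NextSeq500. Each hexamer's frequency of reads for a factor, divided by the matching frequency for the tag-only sample, gives the binding signal.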
# [2] = target: T2, GABPA (Homo sapiens, UniProt Q06546 1-454)
# T2 sequence: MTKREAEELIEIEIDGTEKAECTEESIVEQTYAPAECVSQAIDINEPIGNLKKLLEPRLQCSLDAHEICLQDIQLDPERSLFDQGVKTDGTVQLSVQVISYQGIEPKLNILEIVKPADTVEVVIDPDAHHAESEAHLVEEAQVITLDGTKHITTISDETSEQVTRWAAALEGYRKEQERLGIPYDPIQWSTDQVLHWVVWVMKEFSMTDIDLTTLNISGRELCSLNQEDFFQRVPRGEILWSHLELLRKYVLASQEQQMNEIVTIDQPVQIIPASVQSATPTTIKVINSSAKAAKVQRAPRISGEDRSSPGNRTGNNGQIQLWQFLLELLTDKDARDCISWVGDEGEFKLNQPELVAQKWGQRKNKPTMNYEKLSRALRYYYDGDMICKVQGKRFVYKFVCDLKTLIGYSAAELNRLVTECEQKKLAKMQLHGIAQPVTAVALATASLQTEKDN
# Summary of the method: as §1
# [3] = target: T3, ERG (Homo sapiens, UniProt P11308 1-479)
# T3 sequence: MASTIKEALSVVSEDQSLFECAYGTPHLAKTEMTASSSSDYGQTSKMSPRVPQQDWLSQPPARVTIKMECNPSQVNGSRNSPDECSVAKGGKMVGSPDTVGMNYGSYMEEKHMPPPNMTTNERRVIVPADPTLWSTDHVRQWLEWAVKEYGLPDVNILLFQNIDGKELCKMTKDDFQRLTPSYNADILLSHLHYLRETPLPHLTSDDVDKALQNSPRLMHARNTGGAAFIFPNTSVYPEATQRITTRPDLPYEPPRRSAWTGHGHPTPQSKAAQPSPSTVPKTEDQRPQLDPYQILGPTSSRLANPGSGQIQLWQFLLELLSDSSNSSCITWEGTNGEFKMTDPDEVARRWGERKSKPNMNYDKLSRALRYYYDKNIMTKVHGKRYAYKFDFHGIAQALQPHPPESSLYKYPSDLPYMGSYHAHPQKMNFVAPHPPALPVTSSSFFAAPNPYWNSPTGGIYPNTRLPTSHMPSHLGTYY
# Summary of the method: as §1
# [4] = target: ELF1 (Homo sapiens, UniProt P32519 1-619)
# Summary of the method: as §1
# [5] = target: SPIB (Homo sapiens, UniProt Q01892 1-262)
# Summary of the method: as §1
# [6] = target: T4, ELK3 (Homo sapiens, UniProt P41970 1-407)
# T4 sequence: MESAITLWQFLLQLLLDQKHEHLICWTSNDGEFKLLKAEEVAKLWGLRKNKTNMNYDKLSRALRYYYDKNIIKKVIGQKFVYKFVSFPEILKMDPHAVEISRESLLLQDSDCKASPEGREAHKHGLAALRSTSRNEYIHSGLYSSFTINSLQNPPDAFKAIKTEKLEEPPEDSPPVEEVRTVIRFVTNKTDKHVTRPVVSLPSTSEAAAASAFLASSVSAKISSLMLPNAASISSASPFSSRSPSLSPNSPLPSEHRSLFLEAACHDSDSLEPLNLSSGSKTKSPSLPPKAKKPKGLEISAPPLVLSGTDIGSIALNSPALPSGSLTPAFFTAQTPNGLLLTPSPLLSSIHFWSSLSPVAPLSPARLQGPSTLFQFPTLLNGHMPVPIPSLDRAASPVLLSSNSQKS
# Summary of the method: as §1
# [7] = target: T5, FEV (Homo sapiens, UniProt Q99581 1-238)
# T5 sequence: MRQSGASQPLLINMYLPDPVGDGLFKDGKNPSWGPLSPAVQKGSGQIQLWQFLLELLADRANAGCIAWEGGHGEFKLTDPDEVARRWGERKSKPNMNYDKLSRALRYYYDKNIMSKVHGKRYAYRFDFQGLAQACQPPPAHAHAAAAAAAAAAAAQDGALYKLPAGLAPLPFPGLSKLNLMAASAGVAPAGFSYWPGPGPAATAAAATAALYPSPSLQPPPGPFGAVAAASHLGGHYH
# Summary of the method: as §1
# [8] = target: T6, ELK4 (Homo sapiens, UniProt P28324-2 1-405)
# T6 sequence: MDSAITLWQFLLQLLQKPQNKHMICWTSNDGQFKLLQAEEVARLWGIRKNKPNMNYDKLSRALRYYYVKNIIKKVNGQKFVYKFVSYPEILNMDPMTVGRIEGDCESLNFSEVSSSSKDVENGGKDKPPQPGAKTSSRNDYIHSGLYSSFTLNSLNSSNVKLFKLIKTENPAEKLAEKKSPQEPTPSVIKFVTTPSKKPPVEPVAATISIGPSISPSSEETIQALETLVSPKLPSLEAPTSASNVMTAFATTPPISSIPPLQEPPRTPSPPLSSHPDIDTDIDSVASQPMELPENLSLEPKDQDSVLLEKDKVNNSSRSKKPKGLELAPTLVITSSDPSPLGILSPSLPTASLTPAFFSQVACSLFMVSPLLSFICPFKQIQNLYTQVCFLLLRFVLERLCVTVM
# Summary of the method: as §1
# [9] = target: ETV1 (Homo sapiens, UniProt P50549 1-477)
# Summary of the method: as §1
# [10] = target: T7, ERF (Homo sapiens, UniProt P50548 1-548)
# T7 sequence: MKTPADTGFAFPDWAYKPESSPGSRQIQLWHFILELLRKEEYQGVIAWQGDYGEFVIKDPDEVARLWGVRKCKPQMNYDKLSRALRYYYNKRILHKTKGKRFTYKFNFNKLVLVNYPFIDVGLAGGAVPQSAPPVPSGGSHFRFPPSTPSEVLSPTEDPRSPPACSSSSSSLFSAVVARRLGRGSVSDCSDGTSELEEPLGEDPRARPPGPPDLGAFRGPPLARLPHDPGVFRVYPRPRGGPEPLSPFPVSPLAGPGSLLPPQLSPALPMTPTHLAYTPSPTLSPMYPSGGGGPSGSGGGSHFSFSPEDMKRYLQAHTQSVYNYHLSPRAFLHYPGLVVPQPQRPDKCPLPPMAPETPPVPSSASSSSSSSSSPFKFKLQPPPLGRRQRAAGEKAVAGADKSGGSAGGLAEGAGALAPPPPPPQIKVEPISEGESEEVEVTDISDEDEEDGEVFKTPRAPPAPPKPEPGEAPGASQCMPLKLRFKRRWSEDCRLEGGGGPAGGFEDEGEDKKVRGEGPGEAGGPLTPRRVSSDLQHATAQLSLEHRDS
# Summary of the method: as §1
# [11] = target: T8, ETV3L (Homo sapiens, UniProt Q6ZN32 1-361)
# T8 sequence: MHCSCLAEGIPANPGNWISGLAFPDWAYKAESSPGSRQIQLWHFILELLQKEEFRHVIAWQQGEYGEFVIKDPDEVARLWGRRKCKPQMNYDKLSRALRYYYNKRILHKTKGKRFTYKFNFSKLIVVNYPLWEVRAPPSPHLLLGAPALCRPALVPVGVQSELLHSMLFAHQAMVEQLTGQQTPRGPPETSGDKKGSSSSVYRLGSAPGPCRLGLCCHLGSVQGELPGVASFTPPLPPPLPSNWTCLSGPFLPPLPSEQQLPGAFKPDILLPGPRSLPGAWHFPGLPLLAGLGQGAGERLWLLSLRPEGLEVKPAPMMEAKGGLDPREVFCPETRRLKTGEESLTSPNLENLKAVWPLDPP
# Summary of the method: as §1
# [12] = target: T9, ETS2 (Homo sapiens, UniProt P15036 1-469)
# T9 sequence: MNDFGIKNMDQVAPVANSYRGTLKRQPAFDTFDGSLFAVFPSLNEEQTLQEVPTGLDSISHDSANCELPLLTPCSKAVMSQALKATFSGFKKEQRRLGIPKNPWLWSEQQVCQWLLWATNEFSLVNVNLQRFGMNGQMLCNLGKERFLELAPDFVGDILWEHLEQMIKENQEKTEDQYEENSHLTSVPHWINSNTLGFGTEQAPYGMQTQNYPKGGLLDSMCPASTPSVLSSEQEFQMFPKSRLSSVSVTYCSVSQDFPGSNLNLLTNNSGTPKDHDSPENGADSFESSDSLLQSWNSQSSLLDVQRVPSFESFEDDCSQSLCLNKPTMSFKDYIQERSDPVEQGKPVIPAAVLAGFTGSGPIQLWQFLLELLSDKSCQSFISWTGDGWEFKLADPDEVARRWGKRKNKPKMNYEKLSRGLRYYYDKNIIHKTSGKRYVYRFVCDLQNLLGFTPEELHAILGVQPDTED
# Summary of the method: as §1
# [13] = target: T10, SPDEF (Homo sapiens, UniProt O95238 1-335)
# T10 sequence: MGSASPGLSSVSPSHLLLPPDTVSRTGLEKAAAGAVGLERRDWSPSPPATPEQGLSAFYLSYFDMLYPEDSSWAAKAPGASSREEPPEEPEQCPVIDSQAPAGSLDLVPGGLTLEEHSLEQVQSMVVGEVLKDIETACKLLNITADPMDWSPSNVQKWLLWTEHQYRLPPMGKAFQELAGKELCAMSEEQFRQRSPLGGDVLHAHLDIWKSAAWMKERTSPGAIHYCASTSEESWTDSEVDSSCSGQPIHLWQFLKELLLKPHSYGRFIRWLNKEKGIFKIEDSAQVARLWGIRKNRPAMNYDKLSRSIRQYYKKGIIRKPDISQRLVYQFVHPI
# Summary of the method: as §1
# [14] = target: T11, ELK1 (Homo sapiens, UniProt P19419 1-428)
# T11 sequence: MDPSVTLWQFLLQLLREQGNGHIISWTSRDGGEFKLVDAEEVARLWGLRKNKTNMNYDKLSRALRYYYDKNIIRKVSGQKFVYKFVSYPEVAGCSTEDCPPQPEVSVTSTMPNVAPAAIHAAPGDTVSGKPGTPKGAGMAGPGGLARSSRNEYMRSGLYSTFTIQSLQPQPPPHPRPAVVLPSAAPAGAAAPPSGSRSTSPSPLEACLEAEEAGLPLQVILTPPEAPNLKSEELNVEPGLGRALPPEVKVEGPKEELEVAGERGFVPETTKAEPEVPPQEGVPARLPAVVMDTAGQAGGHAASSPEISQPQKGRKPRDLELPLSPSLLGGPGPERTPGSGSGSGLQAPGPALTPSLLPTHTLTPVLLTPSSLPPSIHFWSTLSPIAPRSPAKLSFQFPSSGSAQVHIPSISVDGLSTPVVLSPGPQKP
# Summary of the method: as §1
# [15] = target: T12, ETV7 (Homo sapiens, UniProt Q9Y603 1-341)
# T12 sequence: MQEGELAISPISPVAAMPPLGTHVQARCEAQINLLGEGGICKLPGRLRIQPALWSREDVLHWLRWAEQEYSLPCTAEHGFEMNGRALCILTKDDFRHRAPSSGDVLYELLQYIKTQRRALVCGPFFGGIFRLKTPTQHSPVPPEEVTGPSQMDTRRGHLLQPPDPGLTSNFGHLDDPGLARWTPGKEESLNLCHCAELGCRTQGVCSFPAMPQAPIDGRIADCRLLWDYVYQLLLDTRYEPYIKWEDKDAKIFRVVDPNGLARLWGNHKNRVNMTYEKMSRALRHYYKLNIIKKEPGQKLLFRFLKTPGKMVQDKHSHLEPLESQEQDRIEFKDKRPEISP
# Summary of the method: as §1
# Chain of ELF1 (P32519 whole entry): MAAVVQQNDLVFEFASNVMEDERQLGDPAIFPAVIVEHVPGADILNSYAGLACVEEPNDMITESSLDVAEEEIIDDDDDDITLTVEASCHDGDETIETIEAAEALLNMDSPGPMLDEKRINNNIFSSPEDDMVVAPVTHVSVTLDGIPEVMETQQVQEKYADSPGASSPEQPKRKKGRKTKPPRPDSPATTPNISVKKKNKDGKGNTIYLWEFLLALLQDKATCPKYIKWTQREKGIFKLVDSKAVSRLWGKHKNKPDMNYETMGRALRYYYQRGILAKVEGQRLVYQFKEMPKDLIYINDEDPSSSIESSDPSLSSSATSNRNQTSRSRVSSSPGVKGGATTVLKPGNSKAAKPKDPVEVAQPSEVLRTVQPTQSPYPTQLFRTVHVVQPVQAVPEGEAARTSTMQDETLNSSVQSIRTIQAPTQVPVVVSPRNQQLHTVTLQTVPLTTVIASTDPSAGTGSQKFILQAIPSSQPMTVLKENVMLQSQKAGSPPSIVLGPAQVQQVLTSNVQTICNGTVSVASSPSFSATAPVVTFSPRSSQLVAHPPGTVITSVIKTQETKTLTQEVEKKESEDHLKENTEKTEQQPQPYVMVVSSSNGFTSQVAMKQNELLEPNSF
# Chain of SPIB (Q01892 whole entry): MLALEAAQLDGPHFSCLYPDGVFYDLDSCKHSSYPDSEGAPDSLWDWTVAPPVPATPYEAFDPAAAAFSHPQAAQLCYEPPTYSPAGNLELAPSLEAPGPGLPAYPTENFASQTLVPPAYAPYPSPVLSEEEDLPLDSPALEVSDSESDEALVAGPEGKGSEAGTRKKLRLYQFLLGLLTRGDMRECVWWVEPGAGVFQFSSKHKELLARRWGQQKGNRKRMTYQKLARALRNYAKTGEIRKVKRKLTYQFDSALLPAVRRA
# Chain of ETV1 (P50549 whole entry): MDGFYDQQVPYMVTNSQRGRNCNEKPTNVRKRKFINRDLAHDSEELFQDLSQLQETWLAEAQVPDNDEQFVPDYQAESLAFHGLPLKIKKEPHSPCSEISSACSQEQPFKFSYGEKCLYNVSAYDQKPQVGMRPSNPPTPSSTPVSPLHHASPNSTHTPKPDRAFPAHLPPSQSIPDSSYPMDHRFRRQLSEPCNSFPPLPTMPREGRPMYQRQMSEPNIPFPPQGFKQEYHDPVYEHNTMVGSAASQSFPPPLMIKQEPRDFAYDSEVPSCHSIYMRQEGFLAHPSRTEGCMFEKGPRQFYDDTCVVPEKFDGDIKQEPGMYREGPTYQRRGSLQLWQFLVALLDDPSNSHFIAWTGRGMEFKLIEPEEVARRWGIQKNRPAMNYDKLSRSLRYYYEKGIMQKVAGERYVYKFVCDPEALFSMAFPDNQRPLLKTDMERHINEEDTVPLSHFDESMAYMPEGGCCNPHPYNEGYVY
Sequence,binding signal [1],binding signal [2],binding signal [3],binding signal [4],binding signal [5],binding signal [6],binding signal [7],binding signal [8],binding signal [9],binding signal [10],binding signal [11],binding signal [12],binding signal [13],binding signal [14],binding signal [15]
CGGGCT,"1.05 fold enrichment (6-mer frequency, TF over GST control)","1.05 fold enrichment (6-mer frequency, TF over GST control)","1.02 fold enrichment (6-mer frequency, TF over GST control)","1.04 fold enrichment (6-mer frequency, TF over GST control)","1.13 fold enrichment (6-mer frequency, TF over GST control)","1.14 fold enrichment (6-mer frequency, TF over GST control)","1.01 fold enrichment (6-mer frequency, TF over GST control)","1.18 fold enrichment (6-mer frequency, TF over GST control)","1.07 fold enrichment (6-mer frequency, TF over GST control)","1.05 fold enrichment (6-mer frequency, TF over GST control)","1.01 fold enrichment (6-mer frequency, TF over GST control)","1.07 fold enrichment (6-mer frequency, TF over GST control)","1.07 fold enrichment (6-mer frequency, TF over GST control)",,
CATTGA,"1.06 fold enrichment (6-mer frequency, TF over GST control)","1 fold enrichment (6-mer frequency, TF over GST control)",,,,,,"1.11 fold enrichment (6-mer frequency, TF over GST control)",,"1 fold enrichment (6-mer frequency, TF over GST control)","1.01 fold enrichment (6-mer frequency, TF over GST control)",,,"1.05 fold enrichment (6-mer frequency, TF over GST control)","1.01 fold enrichment (6-mer frequency, TF over GST control)"
ACAAAG,"1.04 fold enrichment (6-mer frequency, TF over GST control)","1.03 fold enrichment (6-mer frequency, TF over GST control)",,"1.02 fold enrichment (6-mer frequency, TF over GST control)",,"1.04 fold enrichment (6-mer frequency, TF over GST control)",,,,"1.01 fold enrichment (6-mer frequency, TF over GST control)",,"1.01 fold enrichment (6-mer frequency, TF over GST control)",,,"1.01 fold enrichment (6-mer frequency, TF over GST control)"
